# Whole data set: some 33,000 sequences, median “E-score (-0.5 to 0.5)” near -0.0034, cut for the highest 2% near 0.25. This excerpt belongs to a sample that is enriched for the highest values.
# Molecular target: T1, Yap3 (UniProt P38749)
# T1 sequence: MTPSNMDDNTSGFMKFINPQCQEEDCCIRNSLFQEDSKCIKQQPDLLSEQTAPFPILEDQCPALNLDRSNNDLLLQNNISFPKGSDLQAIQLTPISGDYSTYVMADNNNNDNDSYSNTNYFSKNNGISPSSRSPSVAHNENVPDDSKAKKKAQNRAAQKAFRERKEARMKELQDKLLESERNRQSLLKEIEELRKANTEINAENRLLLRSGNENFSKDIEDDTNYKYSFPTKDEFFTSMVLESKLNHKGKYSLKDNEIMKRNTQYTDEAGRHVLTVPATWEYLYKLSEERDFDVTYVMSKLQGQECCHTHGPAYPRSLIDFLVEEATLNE
# Assay: PBM E-score (8-mer binding enrichment) (E-score (-0.5 to 0.5)); higher = stronger / more preferred TF binding
# Details: protein concentration: 100 nM; construct: GST-full length
# Procedure, shortened: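 Universal all-10-mer Agilent arrays, double-stranded by primer extension on fresh or once-stripped slides, were probed with about 100-200 nM GST-tagged yeast transcription factors made by PURExpress. Fluorescent anti-GST detected bound protein, and masliner normalised the scans. E-scores from the Universal PBM Analysis Suite were given to each ungapped eight-base word pooled with its reverse complement.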
row,Sequence,PBM E-score
1,AGGTGCCG,-0.101
2,ATTGGCTC,0.0983
3,AGTTTATA,0.205
4,ATCATATC,0.193
5,AGCAACGC,-0.0123
6,CGACTCCG,-0.24
7,ATTTAACA,0.195
8,CCGCTGTA,0.117
9,TATAGAAA,0.0802
10,ATAGGTTA,0.0929
11,ATTACGTG,0.397
12,CATCTGGC,-0.066
13,AATTATCG,0.267
14,TGAAAGAA,0.297
15,AACTTCGG,0.13
16,AATGATTA,0.325
17,AGAGTTAG,-0.0808
18,GAGGCATC,-0.206
19,GCGATCGC,0.191
20,GACATGTA,0.162
21,AATCATGA,0.275
22,GGTCGCGA,0.0906
23,AGTCGACG,0.23
24,AGACGTCA,-0.0966
25,CGTGCGAG,-0.0121

row,Sequence,PBM E-score
1,ATTAAATA,0.268
2,TTACTAAA,0.401
3,CCACTAAG,0.0472
4,AATTAGTC,0.303
5,CAAGTTGG,0.106
6,TAAAAATA,0.26
7,GTATCCGA,-0.0824
8,ATTACAAA,0.37
9,GAACTCGC,0.0628
10,ACCAGAGG,-0.119
11,AAGCTTTG,0.0373
12,AATATTGC,0.202
13,CCTTACTC,0.183
14,ACGGAAAC,-0.079
15,CAATATCA,0.167
16,AGTTATTC,0.096
17,AAGTATAC,0.266
18,TAATTGCA,0.195
19,CATTATCA,0.161
20,GACAAATA,0.299
21,AAAGATCT,-0.0503
22,AGTAAACT,0.0322
23,CTATTCTC,0.134
24,ATAGATTG,0.119
25,AGCAAAAA,0.122

row,Sequence,PBM E-score
1,AACTATAA,0.186
2,AATAAATT,0.186
3,CAGTGAAC,0.161
4,CCATAATC,0.144
5,CGATCGGC,0.00629
6,CAATTCCA,-0.102
7,GTTAGTCA,0.33
8,GGGATCGA,-0.124
9,GAAGAACA,0.225
10,GAGTAATC,0.103
11,GCACATAA,0.131
12,GGATAACA,0.116
13,AATTACGA,0.33
14,TAAGAACA,0.326
15,GTACCTAA,-0.0819
16,AATTATTA,0.311
17,ATAATCTA,0.229
18,CGTAATAC,0.318
19,ACAAATTG,0.173
20,GATAACCA,0.161
21,CCCACCAA,0.0694
22,GTGATTTA,0.261
23,AACCAGCG,-0.0042
24,ATTGAATC,0.0178
25,ATTGTCCG,0.216

row,Sequence,PBM E-score
1,CAGTTAGG,0.149
2,ACTAGTTG,-0.0214
3,TAGATGAA,0.082
4,GAGGGGCA,-0.299
5,CTATTTGA,0.27
6,AAATGATC,-0.129
7,AAAATAGC,-0.0905
8,CTGTGTTA,0.162
9,GTCATTAA,0.3
10,AATCCTGC,0.0275
11,ATTATTCC,0.248
12,AAATATTC,0.162
13,CCAGAAAC,0.0139
14,TAATAGTA,0.142
15,TAATAGAA,0.257
16,ACATATAC,0.146
17,GCATGGGA,-0.197
18,AAATAATA,0.307
19,AGCGCGCA,0.24
20,CGCTACAC,-0.0665
21,CGAACTTA,0.0175
22,GCCTAATA,0.0577
23,CTAGTCAA,-0.0259
24,AAATAATT,0.287
25,CTTGGTAA,0.101

row,Sequence,PBM E-score
1,AGTATATA,0.364
2,CTTTTACC,0.197
3,AGACAAAA,0.0827
4,ACAGAGAT,0.0805
5,ATATCACG,0.181
6,CGACCGCG,-0.129
7,ATTTATTC,0.212
8,ACAAACAA,0.173
9,AATATATT,0.331
10,GGTCTAGA,-0.104
11,ATAATATA,0.307
12,CTGAAATA,0.165
13,GAAGCTAA,-0.136
14,GGCATCGA,-0.125
15,GGGAAAAC,0.0844
16,ACCAAATG,0.0905
17,ATTACTGG,-0.0154
18,CGCAGCGA,-0.0766
19,TCTTGTAA,0.118
20,AAATAAAT,0.241
21,CTTATTTA,0.11
22,GTATTAGA,0.217
23,ACATTTTA,0.259
24,AACTGCTA,0.00439
25,ATGTATTA,0.178

row,Sequence,PBM E-score
1,GTAGTTTA,0.203
2,GAAAATTA,0.207
3,AGAACGCG,0.14
4,CATTTTAG,0.121
5,CAGGTGGG,-0.0568
6,ACGGAAAA,0.107
7,GATTAATC,0.117
8,TACATACA,0.209
9,GAATATCA,0.159
10,ATGACGTA,0.277
11,ACTAATTA,0.362
12,ATTACAAG,0.166
13,GTATTAAA,0.141
14,CGCCATCC,-0.247
15,CAACATTG,0.115
16,CCAGGTCC,-0.307
17,CTTAGTAC,0.0262
18,CGATATTC,0.0953
19,GGTAATTA,0.221
20,CAATGAAA,0.077
21,AGAATGCC,-0.00977
22,AATTTCTG,0.089
23,TAAATAAA,0.282
24,ATAAATTG,0.312
25,TATTACGA,0.326

row,Sequence,PBM E-score
1,ACCCTTCT,-0.142
2,AATTGGGG,-0.023
3,AAATTACT,0.304
4,AATAAAGT,0.262
5,ATGCGCAT,0.315
6,GACTGAGC,-0.255
7,CCTGCGCA,-0.158
8,CATATTTC,0.0493
9,AATCCGGA,0.256
10,ATTATCTC,0.268
11,ATACCATC,0.119
12,GCTAATAA,0.144
13,AGTCACGG,0.00648
14,ACCTGGTC,-0.115
15,CCGCCTAA,-0.155
16,CTTACTAA,0.443
17,GCTTTGTA,0.259
18,GAACGGAA,0.0365
19,AATAACAG,0.149
20,AACGAACA,0.259
21,CACCTTCA,0.014
22,ATTATCGA,0.132
